This note sets out measurements from PubChem BioAssay (Tox21).

The nature of assay [1]: qHTS assay to identify small molecule antagonists of the thyroid receptor (TR) signaling pathway (AID 743065). Note: series mostly up to about 70 µM; nearly all actives have a fitted effect of over 55% in size. The method, boiled down:
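GH3.TRE-Luc rat pituitary cells carrying two TR response elements driving luciferase were plated for 4 h, given compound plus 1 nM T3 (final), and incubated 23.5 h at 37 C. ONE-Glo luminescence measured reporter inhibition; CellTiter-Fluor fluorescence tracked cytotoxicity.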

The test system of assay [2] is thyroid hormone receptor (rat, GH3 cells). The assay can be described thus: qHTS assay to identify small molecule agonists of the thyroid receptor (TR) signaling pathway (AID 743066; calls by dose curve).
Assay [3] in a line: qHTS assay to identify small molecule antagonists of the estrogen receptor alpha (ER-alpha) signaling pathway - cell viability counter screen (AID 743074; calls by dose curve;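 note: HEK293 cells carrying ER-alpha-UAS-bla reporter stimulated with 17beta-estradiol; nearly all actives have a fitted effect of over 45% in size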).
A short description of assay [4]: qHTS assay to identify small molecule antagonists of the estrogen receptor alpha (ER-alpha) signaling pathway using the BG1 cell line - cell viability counter screen (AID 743081).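 Note: compound given together with 17beta-estradiol as the ER stimulus; series mostly up to about 70 µM; nearly all actives have a fitted effect of over 45% in size.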
For assay [5], the target named is Aromatase (Homo sapiens) (UniProt P11511). The assay can be described thus: qHTS assay to identify aromatase inhibitors (AID 743083). Note: nearly all actives have a fitted effect of over 55% in size. Note: potency is the fitted concentration of half-maximal effect.
Assay [6] in a line: qHTS assay to identify aromatase inhibitors - cell viability counter screen (AID 743084).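 Note: cells stimulated with testosterone during compound exposure; nearly all actives have a fitted effect of over 55% in size.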
For assay [7], the target named is Aryl hydrocarbon receptor (Homo sapiens) (UniProt P35869). The assay can be described thus: qHTS assay to identify small molecule that activate the aryl hydrocarbon receptor (AhR) signaling pathway (AID 743085).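 For activation: HG2L7.5c1 human HepG2 liver cells with stably integrated DRE-driven firefly reporter; series mostly up to about 70 µM.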 Note: nearly all actives have a fitted effect of over 15% in size. Note: potency is the fitted concentration of half-maximal effect. The method, boiled down:
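Measured in HG2L7.5c1 cells: CellTiter-Fluor signal (30 min incubation, 37C) for viability, then luciferase luminescence (30 min, room temperature). Compound contact time was 24 h at 37C, following a 5 h pre-incubation.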

Assay [8] in a line: qHTS assay to identify small molecule that activate the aryl hydrocarbon receptor (AhR) signaling pathway - cell viability counter screen (AID 743086).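 Note: HepG2 liver cells carrying the AhR DRE luciferase reporter; series mostly up to about 70 µM; nearly all actives have a fitted effect of over 45% in size.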 The method, boiled down:
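HepG2-AhR-luc (HG2L7.5c1) cells, 4000/well, were preincubated 5 h at 37C, exposed to compound in qHTS format for 24 hr at 37C, then given CellTiter-Fluor for 30 min; viability was read as fluorescence in the reporter wells.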

Assay [9] is described as follows: qHTS assay to identify small molecule antagonists of the peroxisome proliferator-activated receptor gamma (PPARg) signaling pathway - cell viability counter screen (AID 743194). Note: nearly all actives have a fitted effect of over 55% in size. To be noted: Potency: co-treated with 50 nM rosiglitazone. An outline of the steps: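 PPARg-UAS-bla HEK293H cells were plated, rested 5 h at 37 C, then treated with compounds plus rosiglitazone (50 nM final) for 17 h at 37 C; viability was then read by CellTiter-Glo luminescence after 30 min at room temperature.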

Assay [10] is described as follows: qHTS assay for small molecule agonists of the antioxidant response element (ARE) signaling pathway (AID 743202; active = well fitted activation curve with a large enough effect in the signal ratio in the repeat runs, not every such curve was filed as active; the % refers to the signal ratio; note: potency is the fitted concentration of half-maximal effect). The method, boiled down:
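Steps: seed ARE-bla HepG2 cells (2,000/well); incubate 5 h at 37 C; add compounds by pin tool; incubate 16 h at 37 C; add FRET substrate; read fluorescence after 2 h at RT.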

The nature of assay [11]: qHTS assay for small molecule agonists of the antioxidant response element (ARE) signaling pathway - cell viability counter screen (AID 743203; calls by dose curve; note: nearly all actives have a fitted effect of over 55% in size). The method, boiled down:
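Cytotoxicity was tested in parallel with the ARE reporter screen. ARE-bla HepG2 cells were exposed to compounds for 16 hrs, and viability was taken from CellTiter-Glo luminescence.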

Assay [12] is described as follows: qHTS assay for small molecule activators of the heat shock response signaling pathway - cell viability counter screen (AID 743209). Note: nearly all actives have a fitted effect of over 50% in size. An outline of the steps: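 Cytotoxicity counter screen run in parallel with the HSE beta-lactamase reporter, using the same wells. HeLa HSE-bla cells received compound for 5 h at 37 C; ATP-based CellTiter-Glo luminescence was measured after 30 min at room temperature.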

Assay [13] has as its target Peroxisome proliferator-activated receptor gamma (Homo sapiens) (UniProt P37231). The assay can be described thus: qHTS assay to identify small molecule agonists of the peroxisome proliferator-activated receptor gamma (PPARg) signaling pathway (AID 743094; active = well fitted activation curve with a large enough effect in the signal ratio in the repeat runs, not every such curve was filed as active; the % refers to the signal ratio). An outline of the steps:
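Cells from the PPARg UAS-bla HEK293H line are plated and incubated 5 h at 37C. Compounds in DMSO are pinned in and left 17 h at 37C. LiveBLAzer B/G substrate is then added for 1 h at room temperature before fluorescence is measured.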

The target is the same in assay [14]. The assay can be described thus: qHTS assay to identify small molecule antagonists of the peroxisome proliferator-activated receptor gamma (PPARg) signaling pathway (AID 743191; calls by dose curve; note: series mostly up to about 63 µM; nearly all actives have a fitted effect of over 30% in size). The method, boiled down:
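GeneBLAzer PPARg UAS-bla HEK293H cells carrying a UAS-driven beta-lactamase reporter were plated at 3000 cells/well, preincubated 5 h at 37C, then given compound for 17 h at 37C; LiveBLAzer B/G FRET substrate was read after 1 h at room temperature.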

A short description of assay [15]: qHTS assay for small molecule activators of the heat shock response signaling pathway (AID 743210; active = well fitted activation curve with a large enough effect in the signal ratio in the repeat runs, with a control signal flat, not every such curve was filed as active; the % refers to the signal ratio;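 note: HeLa cells with beta-lactamase reporter driven by heat shock elements; series mostly up to about 63 µM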). An outline of the steps: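 Activation of heat shock element-controlled beta-lactamase expression is measured in HeLa cells by LiveBLAzer FRET fluorescence, with compound exposure lasting 5 h at 37 C and substrate loading 2.5 h at room temperature.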
The nature of assay [16]: qHTS assay to identify small molecule agonists of the peroxisome proliferator-activated receptor delta (PPARd) signaling pathway - cell viability counter screen (AID 743211). Note: nearly all actives have a fitted effect of over 55% in size. The method, boiled down: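 Following 5 h plating at 37 C and 5% CO2, PPARd UAS-bla HEK293H cells took up test compounds for 17 h. Viability was quantified by luminescence 30 min after CellTiter-Glo addition at room temperature.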

Assay [17] is described as follows: qHTS assay to identify small molecule antagonists of the estrogen receptor alpha (ER-alpha) signaling pathway using the BG1 cell line (AID 743080; calls by dose curve;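 note: BG1 cells stimulated with 17beta-estradiol alongside compound; series mostly up to about 70 µM; nearly all actives have a fitted effect of over 25% in size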). An outline of the steps: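 BG1Luc4E2, endogenous ER-alpha, 4xERE-luc; 5 d charcoal-stripped FBS, phenol red free; 24 h plating; cpd + 17beta-estradiol 21.5 h, 37 C/5% CO2; CellTiter-Fluor viability 30 min, then ONE-Glo luciferase 30 min RT.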

Structures are written as SMILES. Results filed as inconclusive are left out. Values without a mark were called inactive. Active and inactive are the calls of the source. Unless noted, calls come from the whole dose curve; as a rule, active = well fitted curve in the direction sought with a large enough effect in the repeat runs; inconclusive = weak or mixed curves; inactive = no such curve, though single readings can be large; an effect the other way counts as inactive or inconclusive.

Chain of Peroxisome proliferator-activated receptor gamma (Homo sapiens) (P37231 whole entry, looked up): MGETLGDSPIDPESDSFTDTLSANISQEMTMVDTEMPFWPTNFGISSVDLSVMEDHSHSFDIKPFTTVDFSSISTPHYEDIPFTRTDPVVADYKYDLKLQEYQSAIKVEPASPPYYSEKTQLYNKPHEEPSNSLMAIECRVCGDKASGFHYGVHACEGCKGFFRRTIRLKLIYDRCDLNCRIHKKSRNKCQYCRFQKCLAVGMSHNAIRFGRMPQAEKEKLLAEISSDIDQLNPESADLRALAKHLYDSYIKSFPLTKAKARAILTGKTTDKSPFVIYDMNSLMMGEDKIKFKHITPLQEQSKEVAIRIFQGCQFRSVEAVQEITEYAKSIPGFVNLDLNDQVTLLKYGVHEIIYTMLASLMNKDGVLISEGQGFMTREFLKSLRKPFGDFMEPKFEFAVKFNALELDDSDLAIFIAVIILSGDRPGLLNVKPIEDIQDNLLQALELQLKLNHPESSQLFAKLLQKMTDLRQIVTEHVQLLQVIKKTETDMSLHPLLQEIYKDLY
Chain of Aromatase (Homo sapiens) (P11511 whole entry, looked up): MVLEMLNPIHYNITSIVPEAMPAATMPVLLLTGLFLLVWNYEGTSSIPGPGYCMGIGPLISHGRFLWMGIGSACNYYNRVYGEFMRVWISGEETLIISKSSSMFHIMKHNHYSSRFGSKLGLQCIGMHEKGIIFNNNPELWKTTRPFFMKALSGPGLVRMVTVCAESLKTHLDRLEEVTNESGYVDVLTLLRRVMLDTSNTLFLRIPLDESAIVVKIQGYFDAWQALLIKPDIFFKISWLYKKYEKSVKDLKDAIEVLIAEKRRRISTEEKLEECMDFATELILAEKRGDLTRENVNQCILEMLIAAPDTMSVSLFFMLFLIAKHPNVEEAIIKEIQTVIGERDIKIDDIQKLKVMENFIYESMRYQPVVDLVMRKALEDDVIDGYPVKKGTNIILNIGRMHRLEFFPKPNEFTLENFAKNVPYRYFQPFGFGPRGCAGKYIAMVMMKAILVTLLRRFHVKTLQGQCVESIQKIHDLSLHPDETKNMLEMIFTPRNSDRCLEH
Chain of Aryl hydrocarbon receptor (Homo sapiens) (P35869 whole entry, looked up): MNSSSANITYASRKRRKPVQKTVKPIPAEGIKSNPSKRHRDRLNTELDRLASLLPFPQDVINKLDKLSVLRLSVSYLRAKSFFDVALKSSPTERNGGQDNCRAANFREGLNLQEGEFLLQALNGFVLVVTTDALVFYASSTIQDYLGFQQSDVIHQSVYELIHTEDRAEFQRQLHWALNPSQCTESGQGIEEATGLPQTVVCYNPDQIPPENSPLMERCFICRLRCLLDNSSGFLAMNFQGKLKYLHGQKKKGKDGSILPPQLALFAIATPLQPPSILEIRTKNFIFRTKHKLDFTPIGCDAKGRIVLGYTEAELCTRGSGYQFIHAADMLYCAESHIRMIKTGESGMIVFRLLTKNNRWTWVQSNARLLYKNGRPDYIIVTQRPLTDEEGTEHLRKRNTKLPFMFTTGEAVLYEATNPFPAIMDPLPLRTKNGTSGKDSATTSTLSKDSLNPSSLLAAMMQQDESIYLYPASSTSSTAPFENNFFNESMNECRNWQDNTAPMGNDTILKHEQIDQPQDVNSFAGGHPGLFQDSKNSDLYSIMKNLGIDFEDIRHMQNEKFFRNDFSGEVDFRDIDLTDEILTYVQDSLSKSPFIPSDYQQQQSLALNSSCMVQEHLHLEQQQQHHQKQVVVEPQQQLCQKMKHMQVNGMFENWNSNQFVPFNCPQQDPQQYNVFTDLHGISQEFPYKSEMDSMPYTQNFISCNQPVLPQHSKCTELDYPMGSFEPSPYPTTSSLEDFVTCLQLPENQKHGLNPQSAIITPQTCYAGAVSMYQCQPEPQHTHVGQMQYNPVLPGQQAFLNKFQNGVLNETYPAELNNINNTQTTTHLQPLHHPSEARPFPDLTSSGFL

For the compound `CCS(=O)(=O)CCSP(=O)(OC)OC`, the Potency result in assay [1], in [2], in assay [4], in [5], in assay [6] and in assay [7] was “inactive” each time. In addition, the Potency result in [9], in assay [11] and in assay [12] was “inactive” in each case. Besides, the call in assay [3] and in [8] was inactive. Also, the Potency in assay [10] was 8.63 µM (active).
Turning to `N#CC(O)c1ccccc1` (stereo unspecified), the Potency entry in assay [1], in assay [2], in assay [4], in [5], in assay [6] and in assay [7] was “inactive” each time. The Potency result in assay [14], in assay [9], in assay [10], in [12] and in assay [16] was “inactive” each time. Moreover, the compound was classed as inactive in [3], in [8], in assay [13] and in [15].
In the case of `CC(C)(C)C(=O)C(Oc1ccc(Cl)cc1)n1cncn1` (stereo unspecified), the Potency entry in assay [1], in assay [2], in [4], in assay [6], in assay [14] and in assay [9] was “inactive” in each case. In addition, the Potency result in assay [10], in [11], in assay [12] and in assay [16] was “inactive” throughout. For the same compound, the result in [3], in assay [8], in [13] and in assay [15] was inactive. The Potency is 54.4 µM (active) in assay [5] and 48.5 µM (active) in assay [7].
Turning to `ClCC(Cl)Cl`, the Potency result in [1], in assay [2], in assay [17], in assay [4], in [5] and in assay [6] was “inactive” each time. Besides, the Potency entry in assay [7], in [14], in assay [9], in assay [11], in assay [12] and in assay [16] was “inactive” throughout. For the same compound, the compound was classed as inactive in assay [3], in assay [8], in assay [13] and in assay [15].
Regarding `CC(N)=S`, the Potency entry in assay [1], in assay [2], in [4], in [5], in assay [6] and in [7] was “inactive” each time. Besides, the Potency entry in assay [14], in [10], in assay [11], in [12] and in assay [16] was “inactive” throughout. For the same compound, the compound was classed as inactive in assay [3], in [8] and in assay [13].
Turning to `CN1CCN(C(=O)O[C@H]2c3nccnc3C(=O)N2c2ccc(Cl)cn2)CC1`, the Potency result in [1], in assay [2], in assay [4], in assay [5], in assay [6] and in [7] was “inactive” in each case. Further, the Potency entry in [14], in assay [9], in [10], in [11], in [12] and in assay [16] was “inactive” throughout. The call in assay [3], in assay [8], in assay [13] and in assay [15] was inactive.
Consider `CCCSC(=O)N(CCC)CCC`, for which the Potency entry in assay [1], in [2], in assay [4], in assay [5], in assay [6] and in [7] was “inactive” throughout. The Potency entry in assay [9], in assay [10], in assay [11], in [12] and in assay [16] was “inactive” each time. The compound was classed as inactive in assay [3] and in assay [8].
For `O=[N+]([O-])c1cccc2c([N+](=O)[O-])cccc12`, the Potency entry in assay [1], in assay [2], in assay [4], in assay [5], in [6] and in assay [7] was “inactive” throughout. Also, the Potency result in assay [14], in [9] and in assay [16] was “inactive” throughout. In addition, the outcome in [3], in assay [8], in assay [13] and in assay [15] was inactive. Besides, the Potency in assay [10] is 3.88 µM (active).
Turning to `CCCCOC(=O)c1ccccc1C(=O)O`, the Potency result in assay [1], in [2], in [4], in [5], in assay [6] and in assay [14] was “inactive” in each case. Also, the Potency result in [9], in [10], in assay [11], in assay [12] and in assay [16] was “inactive” in each case. Besides, the compound was called inactive in [3], in assay [8], in assay [13] and in [15].
